According to PubChem BioAssay (EPA / NIEHS):
The source made the active and inactive calls. The calls were made as follows: active = hit-call score of the fitted dose curve at least 0.9, where 1 is the maximum; inactive = score below 0.9.

What follows are compounds tested on Epidermal growth factor receptor (EGFR), EGFR (gene 1956) (assay: BSK_BE3C_EGFR: BioMAP Diversity Plus: BE3C Assay for Epidermal growth factor receptor (EGFR) Biomarker Activity (AID 2284281)). Conditions: primary human bronchial epithelial cells.
Experimental: BSK_BE3C is a cell-based, multiplexed-readout assay that uses bronchial epithelial cell, a human lung primary cell, with measurements taken at 24 hours after chemical dosing in a 96-well plate.BSK_BE3C_EGFR is an assay component measured in the BSK_BE3C assay. It measures EGFR antibody related to regulation of gene expression using ELISA technology.Data from the assay component BSK_BE3C_EGFR was analyzed at the endpoint, BSK_BE3C_EGFR, in the positive analysis fitting direction relative to DMSO as the negative control and baseline of activity. Using a type of binding reporter, gain or loss-of-signal activity can be used to understand protein changes. To generalize the intended target to other relatable targets, this assay endpoint is annotated to the 'kinase' intended target family, where the subfamily is 'receptor tyrosine kinase'.
The levels of cell surface (or secreted, indicated by the prefix "s") biomarker endpoints were measured by ELISA. Overt cytotoxicity to cells in confluent adherent cultures (all systems other than the BT system) was assessed by measuring total protein levels using sulforhodamine B (SRB) staining in parallel cultures at the time of biomarker measurements, indicated as SRB endpoints. For proliferation assays for adherent cell types, individual cell types are cultured at sub-confluence and relative cell numbers quantified by SRB staining at time points optimized for each system (48 h: 3C and CASM3C systems; 72 h: BT and HDF3CGF systems; 96 h: SAg system). SRB was performed by staining cells with 0.1% SRB after fixation with 10% TCA and reading wells at 560 nm.Viability and proliferation of PBMC (T cells) was quantified by Alamar Blue reduction for the SAg and BT systems. For PBMC viability (referred to as PBMC Cytotoxicity within the assay endpoint names), cells were plated (75,000/well in a 96-well plate) and then chemical samples added for 1 h before addition of activators, SEB and TSST-1 (20 ng/mL final concentration each). Cells were incubated for 90 h. Then, Alamar Blue (20 uL/well) (Invitrogen, Cat DAL1100) was added for 6 h, and the plates were read with a fluorescence microplate reader at 546/580 nm (excitation/emission). For PBMC proliferation, cells were plated and activated as above but incubated for only 16 h prior to addition of Alamar Blue. Plates were read after 6 h.

| SMILES | outcome |
| --- | --- |
| NC(=O)C(F)(F)C(F)(F)F | inactive |
| C=CC(=O)OCC(F)(F)C(F)F | inactive |
| O=C(O)C(F)(F)C(F)(F)C(=O)O | inactive |
| COC(=O)C(F)(F)C(F)(F)OC(F)(C(F)(F)F)C(F)(F)OC(F)=C(F)F (stereo not given) | inactive |
| O=S(=O)(F)C(F)(F)C(F)(F)C(F)(F)C(F)(F)C(F)(F)C(F)(F)C(F)(F)C(F)(F)F | inactive |
| O=C(O)C(F)(OC(F)(F)C(F)(F)C(F)(F)F)C(F)(F)F (stereo not given) | inactive |
| O=C(O)C(F)(F)OC(F)(F)C(F)(F)OC(F)(F)F | inactive |
| COP(=O)(CCC(=O)NCO)OC | inactive |
| CC(O)C(F)(F)C(F)(F)F (stereo not given) | inactive |
| O=C(O)C(F)(F)OC(F)(F)C(F)(F)OC(F)(F)C(=O)O | inactive |
| OCC(F)(F)OC(F)(F)C(F)(F)OC(F)(F)C(F)(F)OC(F)(F)F | inactive |
| OCC(F)(F)OC(F)(F)C(F)(F)OC(F)(F)CO | inactive |
| OCC(F)(F)OC(F)(F)C(F)(F)OC(F)(F)C(F)(F)OC(F)(F)CO | inactive |
| O=C(O)C=CC(F)(C(F)(F)F)C(F)(F)F | inactive |
| FC(F)(F)C(F)(C(F)(F)F)C(F)(F)C(F)(F)CC1CO1 (stereo not given) | inactive |
